The values below come from PubChem BioAssay (NCATS).

Each structure is given as a SMILES string. Records with an inconclusive call do not appear. Entries that show only a call come without a potency. Activity calls are given as the source filed them. Calls come from the whole dose curve; as a rule, active = well fitted cell-killing curve with a large enough effect; inconclusive = small, poorly fitted or top-dose-only effect; inactive = flat fitted curve, though single readings scatter.
Note: nearly all actives have a fitted effect of over 55% in size.

One test in a line: Cell Viability - LYMP2-020 (AID 986).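 Note: cells exposed to compound for 24 h at 37 °C.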 To be noted: series mostly up to 92.2 µM. The method in brief: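 Seed 2500 cells per well and incubate 5 hr at 37 C. Add compounds at a concentration series and incubate 24 hr at 37 C. Add CellTiter-Glo, wait 30 min at RT, read luminescence, and fit a Hill curve for AC50.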
Consider `CC(=O)c1ccccc1[N+](=O)[O-]`, for which the Potency result is “inactive”.

Take `CCCCCCCN`: the Potency result was “inactive”.

For the compound `FC(F)(F)c1ccccc1Cl`, the Potency result is “inactive”.

`O=C(O)c1cccc(Cl)c1Cl`: the Potency entry was “inactive”.

Regarding `NC(=O)NC(N)=O`, the Potency entry was “inactive”.

On to `C/C=C1\CC2C=CC1C2` (stereo not given), for which the Potency result was “inactive”.

`Cc1ccccc1C=O`: the Potency result was “inactive”.

In the case of `CCC(O)C(C)(C)C` (stereo not given), the Potency result was “inactive”.

As to `CCOC(=O)OCC`, the Potency result is “inactive”.

With `CC(=O)OCc1ccco1`, the Potency result was “inactive”.

For `c1ccc2c(c1)Oc1ccccc1S2`, the Potency result was “inactive”.

On to `Cc1ccc2ccccc2c1[N+](=O)[O-]`, for which the Potency entry is “inactive”.

Take `CC=O`: the Potency result was “inactive”.

As to `CNc1ccccc1`, the Potency entry is “inactive”.

Take `CC(C)=CCl`: the Potency entry is “inactive”.

Turning to `O=C(O)c1ccc(Cl)cc1Cl`, the Potency entry is “inactive”.

`C=C(C)C(=O)OCC(C)O` (stereo not given): the Potency result was “inactive”.

As to `NC(=O)CCCCC(N)=O`, the Potency entry is “inactive”.

As to `CN(C)CCCNCCCN`, the Potency entry was “inactive”.

On to `C=CCCC`, for which the Potency entry is “inactive”.

On to `CO[Si](CCCNCCC[Si](OC)(OC)OC)(OC)OC`, for which the Potency result was “inactive”.

As to `CC(=O)Nc1cccc(N)c1`, the Potency result was “inactive”.

With `Cc1cccc2ccccc12`, the Potency result was “inactive”.

As for `Cc1cc(C)c(N)cc1C`, the Potency result was “inactive”.

In the case of `Nc1cc(Cl)c(N)c(Cl)c1`, the Potency result was “inactive”.

Take `CCC(C)(C)C`: the Potency result was “inactive”.

As for `CCNc1cc(O)ccc1C`, the Potency result is “inactive”.

On to `Cc1cc(C)cc(O)c1`, for which the Potency entry was “inactive”.

For `COc1ccc(N=[N+]([O-])c2ccc(OC)cc2)cc1`, the Potency result was “inactive”.

Consider `CCOCC(=O)O`, for which the Potency entry was “inactive”.

As to `O=C(O)c1ccc(Cl)c(Cl)c1`, the Potency entry was “inactive”.

With `Nc1cccc2c(=O)[nH][nH]c(=O)c12`, the Potency entry is “inactive”.

On to `O=C(Cl)c1c(Cl)cccc1Cl`, for which the Potency result is “inactive”.

Take `C=CCCCC`: the Potency result was “inactive”.

Take `CCCCCCC(=O)O`: the Potency entry was “inactive”.

On to `Cc1cscn1`, for which the Potency result is “inactive”.

Take `O=C(Cl)c1cccc([N+](=O)[O-])c1`: the Potency entry is “inactive”.

As to `O=P(O)(OCc1ccccc1)OCc1ccccc1`, the Potency result was “inactive”.

`CC(C)N(C)C`: the Potency entry was “inactive”.

Turning to `Cc1ccc(S(=O)(=O)NC2CCCCC2)cc1`, the Potency entry is “inactive”.

The next test can be described thus: Cell Viability - LYMP2-022 (AID 987). To be noted: LYMP2-022 lymphoblastoid cell viability; series mostly up to 92.2 µM. Summed up:
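Cells were seeded at 2500 per well, rested 5 hr at 37 C, and treated with titrated compounds for 24 hr at 37 C. Cellular ATP was then quantified by luciferase luminescence, and AC50 values were derived from Hill-modelled concentration-response curves.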
On to `CC(=O)c1ccccc1[N+](=O)[O-]`, for which the Potency result is “inactive”.

Regarding `CCCCCCCN`, the Potency result is “inactive”.

As to `FC(F)(F)c1ccccc1Cl`, the Potency entry was “inactive”.

In the case of `O=C(O)c1cccc(Cl)c1Cl`, the Potency entry is “inactive”.

Turning to `NC(=O)NC(N)=O`, the Potency result was “inactive”.

Regarding `C/C=C1\CC2C=CC1C2` (stereo not given), the Potency entry is “inactive”.

As for `Cc1ccccc1C=O`, the Potency result was “inactive”.

For the compound `CCC(O)C(C)(C)C` (stereo not given), the Potency result is “inactive”.

For the compound `CCOC(=O)OCC`, the Potency result was “inactive”.

For the compound `CC(=O)OCc1ccco1`, the Potency entry is “inactive”.

`c1ccc2c(c1)Oc1ccccc1S2`: the Potency entry was “inactive”.

As for `Cc1ccc2ccccc2c1[N+](=O)[O-]`, the Potency entry was “inactive”.

`CC=O`: the Potency result was “inactive”.

For the compound `CNc1ccccc1`, the Potency result was “inactive”.

In the case of `CC(C)=CCl`, the Potency result was “inactive”.

As for `O=C(O)c1ccc(Cl)cc1Cl`, the Potency result was “inactive”.

For `C=C(C)C(=O)OCC(C)O` (stereo not given), the Potency entry was “inactive”.

With `NC(=O)CCCCC(N)=O`, the Potency result was “inactive”.

In the case of `CN(C)CCCNCCCN`, the Potency entry was “inactive”.

As for `C=CCCC`, the Potency result was “inactive”.

`CO[Si](CCCNCCC[Si](OC)(OC)OC)(OC)OC`: the Potency entry was “inactive”.

Consider `CC(=O)Nc1cccc(N)c1`, for which the Potency result is “inactive”.

Consider `Cc1cccc2ccccc12`, for which the Potency result is “inactive”.

As to `Cc1cc(C)c(N)cc1C`, the Potency entry is “inactive”.

`Nc1cc(Cl)c(N)c(Cl)c1`: the Potency result is “inactive”.

`CCC(C)(C)C`: the Potency result is “inactive”.

Consider `CCNc1cc(O)ccc1C`, for which the Potency result is “inactive”.

On to `Cc1cc(C)cc(O)c1`, for which the Potency result was “inactive”.

Take `COc1ccc(N=[N+]([O-])c2ccc(OC)cc2)cc1`: the Potency entry was “inactive”.

For `CCOCC(=O)O`, the Potency entry was “inactive”.

Consider `O=C(O)c1ccc(Cl)c(Cl)c1`, for which the Potency result was “inactive”.

Turning to `Nc1cccc2c(=O)[nH][nH]c(=O)c12`, the Potency entry was “inactive”.

On to `O=C(Cl)c1c(Cl)cccc1Cl`, for which the Potency result was “inactive”.

Turning to `C=CCCCC`, the Potency entry is “inactive”.

With `CCCCCCC(=O)O`, the Potency result is “inactive”.

On to `Cc1cscn1`, for which the Potency result is “inactive”.

For `O=C(Cl)c1cccc([N+](=O)[O-])c1`, the Potency entry was “inactive”.

On to `O=P(O)(OCc1ccccc1)OCc1ccccc1`, for which the Potency result was “inactive”.

Turning to `CC(C)N(C)C`, the Potency result was “inactive”.

In the case of `Cc1ccc(S(=O)(=O)NC2CCCCC2)cc1`, the Potency result was “inactive”.
